Out of some 350,000 compounds screened, about 31,000 (8.9%) were called active. Another 15% or so got no clear call; they are omitted. Calls follow the shape of the dose curve; as a rule, active = well fitted inhibition curve with a large enough effect; inconclusive = small, poorly fitted or top-dose-only effect; inactive = no such curve, though single readings can be large or run the other way. Only a selection was taken, and actives are over-represented in it overall.
% is scaled to controls: 0 for no effect and ±100 for the full control effect; potency is read from the fitted curve at half-maximal effect.

Histone-lysine N-methyltransferase EHMT2 (Homo sapiens), sequence (Q96KQ7 913-1193 limits assumed): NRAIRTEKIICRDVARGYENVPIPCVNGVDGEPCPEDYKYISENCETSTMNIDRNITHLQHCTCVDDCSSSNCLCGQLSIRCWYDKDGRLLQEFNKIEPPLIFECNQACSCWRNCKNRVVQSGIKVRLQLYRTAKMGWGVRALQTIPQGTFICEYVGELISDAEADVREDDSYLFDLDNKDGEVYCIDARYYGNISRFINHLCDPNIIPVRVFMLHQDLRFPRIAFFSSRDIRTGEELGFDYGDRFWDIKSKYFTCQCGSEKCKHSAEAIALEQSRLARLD

The target in this test is Histone-lysine N-methyltransferase EHMT2 (Homo sapiens) (UniProt Q96KQ7). Briefly: qHTS Assay for Inhibitors of Histone Lysine Methyltransferase G9a. Also: nearly all actives have a fitted effect of over 75% in size. The note with it: G9a H3K9 monomethylation, AlphaScreen, 2 h; series mostly up to 102 µM; activity, negative = inhibition: at the top concentration. In short, it runs like this:
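Using a bead-based AlphaScreen, monomethylated H3K9 product from 2 h room-temperature reactions (G9a 20 nM, peptide 500 nM, SAM 20 uM) was detected with 0.5 ug/mL rabbit anti-H3K9me1 antibody.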
(In general: In qHTS, concentration-response curves come from the screen itself.)
As for `Cc1cc(-c2n[nH]c(=S)n2-c2ccc(C)c(C)c2)no1`, the Potency was 2.51 µM (active).

As to `CCOc1ccc(CN(CCCl)CCCl)cc1C(=O)OC`, the activity, negative = inhibition is 16.9% [at 0.501 µM] (inactive).

As for `O=c1[nH]c(=O)n(CCc2ccccc2)c(O)c1/C=N/N1CCOCC1`, the “activity, negative = inhibition” value was 4.98% (inactive).

For `Cc1ccc(-n2c(/C=C/c3cccc(C(F)(F)F)c3)nc3ccccc3c2=O)cc1`, the “activity, negative = inhibition” value was -5.19% [at 59 µM] (inactive).

In the case of `Cc1ccnc(-n2c(C)cc(/C=C3\C(=O)NC(=S)N(C)C3=O)c2C)c1`, the Potency was 6.31 µM (active).

With `c1ccc(CN2CC[C@@]3(CCCNC3)C2)cc1`, the activity, negative = inhibition was -24.8% [at 12.7 µM] (inactive).

`CCOc1cc(N2CCOCC2)c(OCC)cc1NC(=O)C1=NN(c2cccc(C)c2)C(=O)CC1`: the Potency was 11.2 µM (active).

Turning to `COC(=O)C1=C(c2ccc(F)cc2OCc2ccccc2)C[C@@H]2CC[C@H]1N2C(=O)NCc1ccc2[nH]ccc2c1`, the activity, negative = inhibition was 4.96% [at 0.501 µM] (inactive).

As for `CC(=O)Cc1ccc(OC(C)C)cc1`, the “activity, negative = inhibition” value is -0.528% (inactive).

In the case of `CC(C)N(CC#CCC1(O)c2ccccc2-c2ccccc21)C(C)C`, the activity, negative = inhibition is -6.71% [at 59 µM] (inactive).

With `COc1ccccc1CN1CCN(C(=O)Cc2ccccc2)CC1`, the Potency is 17.8 µM (active).

On to `C[C@]12CC[C@@H]3c4ccc(O)cc4C[C@@H](CCCCCCCCCS(=O)CCCC(F)(F)C(F)(F)F)C3[C@@H]1CC[C@@H]2O` (some centres not stated), for which the “activity, negative = inhibition” value was 11.8% [at 59 µM] (inactive).

Consider `CCOC(=O)C1SC2(C(F)(F)C(F)F)CC1(O)c1c(c(OC)c3occc3c1OC)O2` (configuration not stated), for which the activity, negative = inhibition is -5.46% [at 59 µM] (inactive).

As to `COc1ccc(C(=O)C2CCCN(Cc3ccc(C)s3)C2)cc1OC` (configuration not stated), the “activity, negative = inhibition” value was -23.9% (inactive).

Regarding `Nc1ccc(C(=O)N/N=C2/CN3CCC2CC3)cc1`, the “activity, negative = inhibition” value was -18.4% (inactive).

Consider `c1cncc(CNC2=NCCC2)c1`, for which the “activity, negative = inhibition” value is 11.8% [at 59 µM] (inactive).

With `O=C(c1cc2nc(-c3ccccc3)cc(-c3ccccc3)n2n1)N1CCC2(CC1)OCCO2`, the “activity, negative = inhibition” value was 17.4% [at 12.7 µM] (inactive).

As to `CCCCCn1c(=O)c(C(=O)Nc2c(C)n(C)n(-c3ccccc3)c2=O)c(O)c2ccccc21`, the activity, negative = inhibition was 14% [at 59 µM] (inactive).

Regarding `c1cncc(CNCCc2c[nH]c3ccccc23)c1`, the “activity, negative = inhibition” value is 13.1% (inactive).

For `CCOP(=O)(OCC)C(NC(=O)c1ccc(OC)cc1)C(Cl)(Cl)Cl` (configuration not stated), the “activity, negative = inhibition” value was 13.5% (inactive).

Turning to `CCCC[N+]1(C)C2CC(OC(=O)C(CO)c3ccccc3)CC1C1OC12` (configuration not stated), the activity, negative = inhibition entry was “inactive”.

With `CC(Cc1ccccc1)NC=O` (configuration not stated), the activity, negative = inhibition is 2.33% [at 12.7 µM] (inactive).

As for `CCC1(C)CC(=O)NC1=O` (configuration not stated), the activity, negative = inhibition is 28.2% [at 12.7 µM] (inactive).

With `Cc1ccsc1C(=O)C1CCCN(Cc2ccc(O)cc2)C1` (configuration not stated), the “activity, negative = inhibition” value is -12% (inactive).

As for `O=C(NC(=S)N1C[C@H]2C[C@H](C1)c1cccc(=O)n1C2)c1ccc(F)cc1`, the Potency is 35.5 µM (active).

`Cc1cc(/C=C2/C(=O)NC(=O)N(Cc3ccco3)C2=O)c(C)n1-c1ccc(C(=O)O)cc1`: the Potency was 35.5 µM (active).

Consider `COc1ccc(CNCCc2ccc3c(c2)OCO3)c(OC)c1OC`, for which the Potency is 8.91 µM (active).

Take `O=Cc1cn(Cc2ccc(F)cc2Cl)c2ccccc12`: the activity, negative = inhibition is 41.7% [at 59 µM] (inactive).

Consider `COC(=O)C1=C(c2c(C)noc2C)C[C@@H]2CC[C@H]1N2C(=O)NCc1ccc2c(c1)OCO2`, for which the activity, negative = inhibition was -4.27% [at 0.501 µM] (inactive).

Consider `Cc1cccc(NC(=O)OC2CN3CCC2CC3)c1` (configuration not stated), for which the “activity, negative = inhibition” value is -11.9% (inactive).

Consider `O=C(N/N=C/c1c(O)n(C2CC2)c(=S)[nH]c1=O)c1ccccc1Cl`, for which the “activity, negative = inhibition” value was 21.3% (inactive).

On to `C=CCN1C(=O)C2(C(C(=O)OCC)=C(N)Oc3c2c(=O)oc2ccccc32)c2ccccc21` (configuration not stated), for which the “activity, negative = inhibition” value is 10.8% [at 59 µM] (inactive).

In the case of `CCOP(=S)(OCC)C(O)CCCCCn1c(=O)c(F)cn(C2CCCO2)c1=O` (configuration not stated), the “activity, negative = inhibition” value was 6.51% [at 0.501 µM] (inactive).

For the molecule `CN1CCN(c2cc(N3CCNCC3)ccc2[N+](=O)[O-])CC1`, the “activity, negative = inhibition” value was -17.5% [at 59 µM] (inactive).

Regarding `COC(=O)C1=C(c2cccc(OCc3ccccc3)c2)C[C@@H]2CC[C@H]1N2C(=O)NCc1ccc(Br)cc1`, the activity, negative = inhibition is -5.98% [at 0.501 µM] (inactive).

On to `c1csc(CN2CC3(CCNCC3)C2)n1`, for which the activity, negative = inhibition is -16.9% [at 12.7 µM] (inactive).

In the case of `O=C(c1cc(-c2ccncc2)nc2ccccc12)N1CCC2(CC1)OCCO2`, the activity, negative = inhibition is -0.255% [at 59 µM] (inactive).

In the case of `C[C@]12CC[C@H](O)C[C@H]1CC[C@@H]1C2CC[C@]2(C)[C@@H](C3=CC(=O)OC3)[C@@H](O)C[C@]12O` (some centres not stated), the activity, negative = inhibition is -8.99% [at 2.33 µM] (inactive).

Regarding `O=c1[nH]c(=O)n(-c2ccccc2)c(O)c1C=NC12CN3CN(CN(C3)C1)C2`, the “activity, negative = inhibition” value is -22.5% (inactive).

`c1ccc(N2CC[C@@]3(CCCNC3)C2)nc1`: the “activity, negative = inhibition” value was -39.9% [at 12.7 µM] (inactive).

As for `CCOC(=O)C(NS(=O)(=O)c1ccc(C)cc1)(C(F)(F)F)P(=O)(OCC(C)C)OCC(C)C` (configuration not stated), the Potency is 7.08 µM (active).

Take `COC1=C[C@@H]2[C@@H]3Cc4ccc(OC)c(O)c4[C@]2(CCN3C)CC1=O`: the “activity, negative = inhibition” value is 23.7% [at 59 µM] (inactive).

As for `COc1ccccc1OC(=O)c1ccc(C)c(S(=O)(=O)N2CCOCC2)c1`, the “activity, negative = inhibition” value was 12.8% (inactive).

In the case of `CCOc1ccc(-c2cc(C)[n+](CCN(CC)CC)c(-c3ccc(OCC)cc3)c2)cc1`, the “activity, negative = inhibition” value was 9.19% [at 59 µM] (inactive).

Consider `COC(=O)CN1C(=O)C2(C(C(=O)OC)=C(N)Oc3ccccc32)C2=C1CC(C)(C)CC2=O` (configuration not stated), for which the “activity, negative = inhibition” value was 17.5% [at 59 µM] (inactive).

Consider `Cc1ccc(-n2c(-c3ccc([N+](=O)[O-])cc3)nc3ccccc3c2=O)cc1`, for which the activity, negative = inhibition is 7.18% [at 59 µM] (inactive).

For `CCN1CCN(Cc2cc(OC)c3c(c2)OCO3)CC1`, the “activity, negative = inhibition” value was 3.35% (inactive).

The record behind these values is PubChem BioAssay AID504332 (National Center for Advancing Translational Sciences (NCATS), 2011).
